In PubChem BioAssay (Tox21):
Records with an inconclusive call do not appear. Entries that show only a call come without a potency. Unmarked numbers belong to inactive results. Active and inactive are the calls of the source. Unless noted, calls follow the shape of the dose curve; as a rule, active = well fitted curve in the direction sought with a large enough effect in the repeat runs; inconclusive = weak or mixed curves; inactive = no such curve, though single readings can be large; an effect the other way counts as inactive or inconclusive.

What was measured:
[1] = A CellTox Green Cytotoxicity Assay to monitor cytotoxicity in HEK293 cells - 16 hour (AID 1224888); also: nearly all actives have a fitted effect of over 35% in size
Outline: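 Fluorescence from a DNA-binding dye excluded by viable cells was measured repeatedly in the same HEK293 wells (600 cells/well) during continuous compound exposure at 37 C. Each assay gives one read point: 0, 8, 16, 24, 32 or 40 h.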

[2] = A CellTox Green Cytotoxicity Assay to monitor cytotoxicity in HepG2 cells - 8 hour (AID 1224890); also: nearly all actives have a fitted effect of over 45% in size; also: potency is read from the fitted curve at half-maximal effect
Outline: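 Real-time cytotoxicity: fluorescence of a cell-impermeant cyanine dye binding DNA of dead HepG2 cells, measured repeatedly (0–40 h) during compound exposure at 37 C. Cells seeded 600/well with reagent, dosed after 5 h.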

[3] = qHTS assay to identify small molecule antagonists of the estrogen receptor alpha (ER-alpha) signaling pathway using the BG1 cell line in the presence of 0.1 nM 17-beta-estradiol - cell viability counter screen (AID 1259241); also: nearly all actives have a fitted effect of over 40% in size
Outline: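 Estradiol-stimulated (0.1 nM) VM7Luc4E2 cells exposed to compounds 22 hr; viability measured by fluorescence of cleaved CellTiter-Fluor substrate after 30 min.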

[4] = qHTS assay to identify small molecule antagonists of the androgen receptor (AR) signaling pathway using the MDA cell line in the presence of 0.5 nM R1881 - cell viability counter screen (AID 1259242); also: nearly all actives have a fitted effect of over 45% in size
Outline: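 Live-cell protease activity was measured by CellTiter-Fluor fluorescence after 30 min. Before that, MDA-kb2 MMTV-luciferase cells had 16 hr at 37C without CO2, exposed to test compounds and 0.5 nM R1881 final.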

[5] = molecular target: Estrogen receptor (Homo sapiens) (UniProt P03372); assay: qHTS assay to identify small molecule antagonists of the estrogen receptor alpha (ER-alpha) signaling pathway using the BG1 cell line in the presence of 0.1 nM 17-beta-estradiol (AID 1259244); also: nearly all actives have a fitted effect of over 50% in size
Outline: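 Luciferase luminescence (ONE-Glo, 30 min at room temperature) was read after 22 hr at 37C exposure to compounds plus 17beta-estradiol at 0.1 nM final. Cells were VM7Luc4E2 with endogenous ER-alpha and an ERE-driven luciferase, pre-cultured 5 days in hormone-depleted medium.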

[6] = qHTS RealTime-Glo MT Cell Viability Assay in HEK293 cells - 24 hour (AID 1224886); also: nearly all actives have a fitted effect of over 50% in size; also: potency is read from the fitted curve at half-maximal effect; as to activity change, negative = cytotoxicity: top concentration of the series differs between compounds
Outline: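 Luminescence generated by NanoLuc from substrate produced by living HEK293 cells served as the viability signal. Each value reflects the reading at its stated time point during continuous 40 h compound exposure at 37 C.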

[7] = qHTS RealTime-Glo MT Cell Viability Assay in HEK293 cells - 8 hour (AID 1224887); also: top concentration of the series differs between compounds; nearly all actives have a fitted effect of over 50% in size
Outline: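 Luminescence, which tracks viable cell number through reduction of the prosubstrate to a NanoLuc substrate, was read over continuous 37 C culture. Cells (600/well) were premixed with reagent and rested 5 h before 23 nL of compound in DMSO was pinned.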

[8] = qHTS assay to identify small molecule phospholipidosis (PLD) inducers (AID 1259344; active = well fitted curve in the direction sought with a large enough effect; an effect the other way counts as inactive or inconclusive)
Outline: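 After 4 h attachment on collagen I, HepG2 cells were dosed with compound alongside LipidTOX Red, kept 24 h at 37 C, fixed, and imaged for lamellar phospholipid pits.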

[9] = qHTS RealTime-Glo MT Cell Viability Assay in HepG2 cells - 0 hour (AID 1224889); also: nearly all actives have a fitted effect of over 50% in size
Outline: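 Tox21 10K library screened in qHTS format on HepG2 cells carrying RealTime-Glo reagents. Compounds were added after a 5 h preincubation, and the luminescent signal from continuous culture was measured repeatedly during 40 h treatment.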

[10] = molecular target: Androgen receptor (Homo sapiens) (UniProt P10275); assay: qHTS assay to identify small molecule antagonists of the androgen receptor (AR) signaling pathway using the MDA cell line in the presence of 0.5 nM R1881 (AID 1259243); also: nearly all actives have a fitted effect of over 50% in size
Outline: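 Luminescent reporter readout (ONE-Glo, 30 min, room temperature) after 16 hr co-treatment of MDA-kb2 cells with test compounds and 0.5 nM R1881 final, at 37C without CO2. The MMTV-driven luciferase responds to both AR and GR.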

Chain of Androgen receptor (Homo sapiens) (P10275 whole entry, looked up): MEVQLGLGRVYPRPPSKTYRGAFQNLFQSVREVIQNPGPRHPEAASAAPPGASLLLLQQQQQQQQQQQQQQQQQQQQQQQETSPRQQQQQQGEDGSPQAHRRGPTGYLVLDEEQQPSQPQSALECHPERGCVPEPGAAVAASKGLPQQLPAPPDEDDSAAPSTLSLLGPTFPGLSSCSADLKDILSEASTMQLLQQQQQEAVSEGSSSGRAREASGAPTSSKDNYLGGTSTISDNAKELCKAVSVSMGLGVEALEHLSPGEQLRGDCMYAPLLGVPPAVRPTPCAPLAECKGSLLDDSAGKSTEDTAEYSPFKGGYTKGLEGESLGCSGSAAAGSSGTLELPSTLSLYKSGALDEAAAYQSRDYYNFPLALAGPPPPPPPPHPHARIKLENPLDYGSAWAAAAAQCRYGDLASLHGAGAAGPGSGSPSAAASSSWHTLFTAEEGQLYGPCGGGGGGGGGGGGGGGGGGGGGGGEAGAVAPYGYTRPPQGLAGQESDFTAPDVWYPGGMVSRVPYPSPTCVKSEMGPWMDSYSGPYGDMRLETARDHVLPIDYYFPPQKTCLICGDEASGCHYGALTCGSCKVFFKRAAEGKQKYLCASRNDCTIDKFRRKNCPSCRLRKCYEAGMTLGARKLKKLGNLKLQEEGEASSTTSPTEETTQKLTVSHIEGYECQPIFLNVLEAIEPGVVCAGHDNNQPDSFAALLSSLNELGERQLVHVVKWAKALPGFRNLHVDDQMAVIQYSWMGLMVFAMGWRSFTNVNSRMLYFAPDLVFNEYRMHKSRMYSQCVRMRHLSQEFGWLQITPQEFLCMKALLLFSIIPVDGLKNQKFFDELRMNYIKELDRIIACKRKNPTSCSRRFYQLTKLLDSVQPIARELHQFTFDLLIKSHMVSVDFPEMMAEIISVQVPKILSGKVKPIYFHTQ
Chain of Estrogen receptor (Homo sapiens) (P03372 whole entry, looked up): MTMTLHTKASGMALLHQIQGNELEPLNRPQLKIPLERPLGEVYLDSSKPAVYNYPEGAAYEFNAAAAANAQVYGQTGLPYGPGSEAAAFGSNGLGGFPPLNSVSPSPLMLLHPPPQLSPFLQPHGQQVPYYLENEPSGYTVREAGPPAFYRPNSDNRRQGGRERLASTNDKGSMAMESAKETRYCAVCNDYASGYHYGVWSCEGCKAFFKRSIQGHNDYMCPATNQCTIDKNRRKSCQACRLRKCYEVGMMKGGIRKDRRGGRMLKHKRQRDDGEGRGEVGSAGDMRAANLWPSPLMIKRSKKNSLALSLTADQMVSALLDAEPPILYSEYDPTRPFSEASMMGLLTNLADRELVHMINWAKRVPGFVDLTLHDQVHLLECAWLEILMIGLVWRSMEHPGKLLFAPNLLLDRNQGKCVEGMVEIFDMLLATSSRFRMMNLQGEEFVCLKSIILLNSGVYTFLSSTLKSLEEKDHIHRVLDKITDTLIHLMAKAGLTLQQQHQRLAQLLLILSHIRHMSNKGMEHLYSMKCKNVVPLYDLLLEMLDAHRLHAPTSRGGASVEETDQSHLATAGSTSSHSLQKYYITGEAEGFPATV

## COc1nc(N)nc2nc[nH]c12
[1]
  Potency: inactive
[2]
  Potency: inactive
[3]
  outcome: inactive
[4]
  outcome: inactive
[5]
  outcome: inactive

## C=CCN1C[C@H](C(=O)N(CCCN(C)C)C(=O)NCC)C[C@@H]2c3cccc4[nH]cc(c34)C[C@H]21
[6]
  Potency: inactive
[7]
  Potency: inactive
[1]
  Potency: inactive
[2]
  Potency: inactive
[3]
  outcome: inactive
[4]
  outcome: inactive
[5]
  outcome: inactive

## CN(C)CC/C=C1/c2ccccc2COc2ccc(CC(=O)O)cc21
[1]
  Potency: inactive
[2]
  Potency: inactive
[3]
  outcome: inactive
[4]
  outcome: inactive
[8]
  outcome: inactive

## CCCCCCCCCCCCCBr
[1]
  Potency: inactive
[2]
  Potency: inactive
[3]
  outcome: inactive

## c1ccc(B(c2ccccc2)c2ccccc2)cc1
[7]
  Potency: inactive
[1]
  Potency: inactive
[9]
  Potency: inactive
[2]
  Potency: inactive
[3]
  outcome: inactive
[5]
  outcome: inactive

## CC(C)(C)NC[C@H](O)COc1cccc2c1CCCC2=O
[6]
  Potency: inactive
[7]
  Potency: inactive
[2]
  Potency: inactive
[3]
  outcome: inactive
[4]
  outcome: inactive
[5]
  outcome: inactive
[8]
  outcome: inactive

## N#Cc1ccccc1O
[6]
  Potency: inactive
[7]
  Potency: inactive
[1]
  Potency: inactive
[2]
  Potency: inactive
[3]
  outcome: inactive
[5]
  outcome: inactive

## O=NN(CCCl)C(=O)NC1CCCCC1
[6]
  Potency: inactive
[7]
  Potency: inactive
[1]
  Potency: inactive
[2]
  Potency: inactive
[3]
  outcome: inactive
[4]
  outcome: inactive
[8]
  outcome: inactive

## CC(C)[C@H]1CC[C@H](C)C[C@@H]1O
[6]
  Potency: inactive
[7]
  Potency: inactive
[1]
  Potency: inactive
[2]
  Potency: inactive
[3]
  outcome: inactive
[10]
  Potency: inactive

## CC(C)Nc1ccccc1
[6]
  Potency: inactive
[7]
  Potency: inactive
[1]
  Potency: inactive
[2]
  Potency: inactive
[3]
  outcome: inactive
[4]
  outcome: inactive
[5]
  outcome: inactive

## C=CCSSCCC
[1]
  Potency: inactive
[2]
  Potency: inactive
[3]
  outcome: inactive
[4]
  outcome: inactive
[5]
  outcome: inactive

## O=[N+]([O-])c1c(Cl)cc(Cl)cc1Cl
[6]
  Potency: inactive
[7]
  Potency: inactive
[9]
  Potency: inactive
[2]
  Potency: inactive
[3]
  outcome: inactive
[4]
  outcome: inactive

## CCC(C(=O)OCCN1CCOC(c2ccccc2)C1C)c1ccccc1 (stereo not given)
[1]
  Potency: inactive
[9]
  Potency: inactive
[2]
  Potency: inactive
[3]
  outcome: inactive
[4]
  outcome: inactive
[5]
  outcome: inactive

## CC/C=C\CCOC(=O)c1ccccc1O
[6]
  Potency: inactive
[7]
  Potency: inactive
[1]
  Potency: inactive
[3]
  outcome: inactive
[4]
  outcome: inactive
[5]
  outcome: inactive

## CCC(=O)c1c(O)cc(O)cc1O
[6]
  Potency: inactive
[7]
  Potency: inactive
[2]
  Potency: inactive
[3]
  outcome: inactive
[4]
  outcome: inactive
[10]
  Potency: inactive
[5]
  outcome: inactive
[8]
  outcome: inactive

## [O]=[Mo](=[O])=[O]
[1]
  activity change: -32.5% [at 15.8 µM, hits give high values]
[9]
  activity change, negative = cytotoxicity: 1.95% [at 15.8 µM]
[2]
  cytotoxicity increase: -8.17% [at 15.8 µM]
[3]
  activity change, negative = cytotoxicity: 0.14% [at 19 µM]
[4]
  viability change, negative = cytotoxic: 3.82% [at 19 µM]
[5]
  activity change, negative = inhibition: 3.96% [at 19 µM]

## Cn1nnc2c(C(N)=O)ncn2c1=O
[6]
  Potency: inactive
[7]
  Potency: inactive
[1]
  Potency: inactive
[2]
  Potency: inactive
[3]
  outcome: inactive
[5]
  outcome: inactive
[8]
  outcome: inactive

## CC(C)=CCC[C@@](C)(O)[C@H]1CC=C(C)CC1
[6]
  Potency: inactive
[7]
  Potency: inactive
[1]
  Potency: inactive
[2]
  Potency: inactive
[3]
  outcome: inactive
[4]
  outcome: inactive
[8]
  outcome: inactive

## CCC[C@@H]1C[C@@H](C(=O)N[C@@H]([C@H]2O[C@H](SC)[C@H](O)[C@@H](O)[C@H]2O)[C@@H](C)O)N(C)C1
[6]
  Potency: inactive
[7]
  Potency: inactive
[1]
  Potency: inactive
[2]
  Potency: inactive
[3]
  outcome: inactive
[4]
  outcome: inactive
[5]
  outcome: inactive
[8]
  outcome: inactive

## CC12CCC(C1)C(C)(C)C2O (stereo not given)
[7]
  Potency: inactive
[2]
  Potency: 1.95 µM (active)
[3]
  outcome: inactive
[4]
  outcome: inactive
[5]
  outcome: inactive

## O=Cc1ccccc1Cl
[6]
  Potency: inactive
[7]
  Potency: inactive
[9]
  Potency: inactive
[2]
  Potency: inactive
[3]
  outcome: inactive

## C[C@@H](O)C(=O)O
[6]
  Potency: inactive
[7]
  Potency: inactive
[1]
  Potency: inactive
[2]
  Potency: inactive
[3]
  outcome: inactive
[4]
  outcome: inactive
[5]
  outcome: inactive

## CCCCCC/C=C/C(=O)OC
[6]
  Potency: inactive
[7]
  Potency: inactive
[9]
  Potency: inactive
[2]
  Potency: 49 µM (active)
[3]
  outcome: inactive

## CCCCCc1cccc(=O)o1
[6]
  Potency: inactive
[7]
  Potency: inactive
[9]
  Potency: inactive
[2]
  Potency: inactive
[3]
  outcome: inactive
[4]
  outcome: inactive
[5]
  outcome: inactive

## COc1cc2c(cc1OC)C(=O)C(CC1CCN(Cc3ccccc3)CC1)C2 (stereo not given)
[6]
  Potency: 21.3 µM (active)
[1]
  Potency: inactive
[2]
  Potency: inactive
[3]
  outcome: inactive
[4]
  outcome: inactive
[10]
  Potency: inactive
[5]
  outcome: inactive
[8]
  outcome: inactive

## CCC(C)C(=O)OCCc1ccccc1 (stereo not given)
[6]
  Potency: inactive
[7]
  Potency: inactive
[1]
  Potency: inactive
[2]
  Potency: inactive
[3]
  outcome: inactive
[4]
  outcome: inactive
[5]
  outcome: inactive

## CC(=O)OCC(=O)Nc1cc(C#N)cc(NC(=O)COC(C)=O)c1Cl
[6]
  Potency: inactive
[7]
  Potency: inactive
[1]
  Potency: inactive
[2]
  Potency: inactive
[3]
  outcome: inactive
[4]
  outcome: inactive
[5]
  outcome: inactive
[8]
  PLD induction: -3.87% [at 7.66 µM]

## O=C(O)CCCCCC(=O)O
[6]
  Potency: inactive
[7]
  Potency: inactive
[9]
  Potency: inactive
[2]
  Potency: inactive
[3]
  outcome: inactive
[4]
  outcome: inactive
[5]
  outcome: inactive

## CC(=O)Nc1ccc(OC(=O)c2ccccc2OC(C)=O)cc1
[6]
  Potency: inactive
[7]
  Potency: inactive
[9]
  Potency: inactive
[2]
  Potency: inactive
[3]
  outcome: inactive
[4]
  outcome: inactive
[5]
  outcome: inactive
[8]
  outcome: inactive

## CC1(C)[C@H]2CC[C@](C)(C2)[C@H]1O
[6]
  Potency: inactive
[7]
  Potency: inactive
[1]
  Potency: inactive
[2]
  Potency: inactive
[3]
  outcome: inactive
[4]
  outcome: inactive
[5]
  outcome: inactive

## C/C(CC(C)C)=N\O
[6]
  Potency: inactive
[7]
  Potency: inactive
[1]
  Potency: inactive
[2]
  Potency: inactive
[3]
  outcome: inactive
[5]
  outcome: inactive

## O=C[O][Al]([O]C=O)[O]C=O
[6]
  Potency: inactive
[1]
  Potency: inactive
[9]
  Potency: inactive
[2]
  Potency: inactive
[3]
  outcome: inactive
[4]
  outcome: inactive
[5]
  outcome: inactive

## CC(C)C[C@@H]1[C@H](c2ccccc2)OC(=O)N1CCCN1CCCCCC1
[7]
  Potency: inactive
[1]
  Potency: inactive
[2]
  Potency: inactive
[3]
  outcome: inactive
[10]
  Potency: inactive
[5]
  outcome: inactive

## CC(O)CC(C)O (stereo not given)
[6]
  Potency: inactive
[7]
  Potency: inactive
[9]
  Potency: inactive
[2]
  Potency: inactive
[3]
  outcome: inactive

## CC(C)(CO)C(O)C(=O)NCCCO (stereo not given)
[6]
  Potency: inactive
[7]
  Potency: inactive
[1]
  Potency: inactive
[2]
  Potency: inactive
[3]
  outcome: inactive
[4]
  outcome: inactive
[5]
  outcome: inactive

## Cc1ccc(N)cc1S(=O)(=O)O
[6]
  Potency: inactive
[7]
  Potency: inactive
[9]
  Potency: inactive
[2]
  Potency: inactive
[3]
  outcome: inactive
[4]
  outcome: inactive
[5]
  outcome: inactive
